Consider 3 compounds from PubChem BioAssay (NCATS).

Structures are written as SMILES. Inconclusive results are not listed. Calls of active or inactive are those of the source. Calls follow the shape of the dose curve; as a rule, active = well fitted inhibition curve with a large enough effect; inconclusive = small, poorly fitted or top-dose-only effect; inactive = no such curve, though single readings can be large or run the other way.

The assay concerns the target Cytochrome P450 2D6 (Homo sapiens) (UniProt P10635). The experiment in a line: qHTS Assay for Inhibitors and Substrates of Cytochrome P450 2D6 (AID 891). Also: nearly all actives have a fitted effect of over 60% in size. In short, it runs like this:
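Human CYP2D6 (5 nM) with 30 uM Luciferin-ME EGE (at Km) in 100 mM KPO4, compound preincubated 10 min, then NADPH regeneration system for 60 min at room temperature. Luciferin read by luminescence; normalized to 1.43 uM quinidine.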
(In qHTS, concentration-response curves come from the screen itself.)
Potency is read from the fitted curve at half-maximal effect.

Chain of Cytochrome P450 2D6 (Homo sapiens) (P10635 whole entry, looked up): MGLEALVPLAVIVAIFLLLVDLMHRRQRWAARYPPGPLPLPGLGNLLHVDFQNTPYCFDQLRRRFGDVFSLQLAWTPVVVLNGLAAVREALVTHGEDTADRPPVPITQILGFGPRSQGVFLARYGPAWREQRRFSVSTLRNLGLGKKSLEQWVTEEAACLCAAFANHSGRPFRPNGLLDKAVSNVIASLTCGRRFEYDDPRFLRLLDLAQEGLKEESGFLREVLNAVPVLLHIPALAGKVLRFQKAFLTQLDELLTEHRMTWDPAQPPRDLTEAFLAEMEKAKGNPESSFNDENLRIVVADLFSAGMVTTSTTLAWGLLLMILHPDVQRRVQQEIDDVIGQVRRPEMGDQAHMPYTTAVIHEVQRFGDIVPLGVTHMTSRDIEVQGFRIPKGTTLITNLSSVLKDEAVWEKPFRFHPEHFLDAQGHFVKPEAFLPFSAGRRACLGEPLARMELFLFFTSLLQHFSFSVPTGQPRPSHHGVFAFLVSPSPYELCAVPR

As for `CNc1cc(-c2ccccc2CN(C)C)ncn1`, the Potency is 631 nM (active).
As to `FC(F)(F)c1ccccc1-c1ccc2ncnc(NCc3cccnc3)c2c1`, the Potency was 1580 nM (active).
The same measure for `CN(C)Cc1ccccc1-c1nc(N(C)C)c2ccccc2n1`: 2510 nM (active).
